Hits are enriched below; roughly 2.4% of the tested compounds scored in any of these assays.
S1P4 antagonist: S1P4 receptor antagonists, primary screen, cell-based | Sphingosine 1-phosphate receptor 4 (Homo sapiens), O95977 | AID 1510, 2009 | S1P4-expressing cells, antagonist mode, reporter read-out | actives 0.26% (n = 220,000) | inhibition, % at 4.98 µM; in the data active = inhibition above about 29%
Target sequence (O95977 whole entry, looked up): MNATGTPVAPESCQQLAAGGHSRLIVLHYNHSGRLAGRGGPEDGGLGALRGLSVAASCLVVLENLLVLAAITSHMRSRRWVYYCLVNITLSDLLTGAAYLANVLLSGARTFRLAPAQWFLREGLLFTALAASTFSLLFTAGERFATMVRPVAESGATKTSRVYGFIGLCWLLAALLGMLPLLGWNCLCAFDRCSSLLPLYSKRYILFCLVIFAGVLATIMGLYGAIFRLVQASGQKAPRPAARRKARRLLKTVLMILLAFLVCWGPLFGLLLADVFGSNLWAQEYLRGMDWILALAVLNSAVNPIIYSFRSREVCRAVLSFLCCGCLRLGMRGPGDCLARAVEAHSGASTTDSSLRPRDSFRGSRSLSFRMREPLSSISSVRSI
PGE2 EP2 inh: human EP2 receptor antagonists, primary screen, TR-FRET cAMP, C6 glioma cells | AID 1422, 2008 | Prostaglandin E2 receptor EP2 subtype (Homo sapiens), P43116 | actives 0.52% (n = 260,000) | inhibition, % at 25 µM | C6 glioma cells expressing human EP2; cells stimulated with saturating PGE2;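 active = percent inhibition above 40 after rounding to a whole number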;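 also: rat C6 glioma host cells with rolipram phosphodiesterase inhibitor present; the protocol text gives 20 µM as final concentration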
INS promoter inh: inhibitors of insulin promoter-driven GFP, primary screen, imaging, TRM-6 cells (human fetal islet line), eGFP reporter, cell count | reporter expression induced with tamoxifen | inhibition, % at 2 µM | actives 0.9% (n = 130,000) | AID 1273, 2008;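 active = inhibition above the mean plus 3 SD, with well images judged a real hit on visual review, cut at about 60% in these data, passing the limit was not always enough; inconclusive = inhibition over the cutoff but images rejected on review; inactive = inhibition not above the cutoff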
S1P4 ag: S1P4 receptor agonists, primary screen, cell-based; activation, % at 4.98 µM; S1P4-expressing cell line, agonist reporter assay; Sphingosine 1-phosphate receptor 4 (Homo sapiens), O95977; AID 1509, 2009; actives 0.35% (n = 220,000); in the data active = activation above about 11%
EP2 mod: EP2 receptor modulators, cAMP readout, primary screen, cell-based, HTRF cAMP, PGE2 stimulation; EP2-expressing cells, cAMP HTRF FRET, PGE2 co-stimulation; actives 0.83% (n = 260,000); AID 940, 2007; Prostaglandin E2 receptor EP2 subtype (Homo sapiens), P43116; induction, % at 25 µM;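 active = compounds whose cAMP rise, as percent of the full-agonist control response, exceeds 60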;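 also: rat C6 glioma line stably carrying human EP2 under a CMV promoter; the protocol text gives 20 µM as final concentration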
S1P3 antagonist: S1P3 receptor antagonists, primary screen, cell-based | inhibition, % at 4.98 µM | actives 0.27% (n = 170,000) | Sphingosine 1-phosphate receptor 3 (Homo sapiens), Q99500 | AID 485, 2006 | CHO S1P3 NFAT-BLA reporter, FRET fluorescence, antagonist mode;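 active = inhibition above the plate cutoff, the mean inhibition of test wells on that plate plus 3 SD, cut at about 28% in these data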;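 also: cells challenged with S1P at its EC80 of 0.8 µM; blue over green emission ratio from cleaved BLA substrate after 4 h stimulation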
EP2 confirm: cAMP induction in EP2, EP4, beta2-AR and parental cells, confirmation, counter-screen for EP2 modulator project, cell-based, five parallel assays, C6 glioma, HEK293. shares compounds with EP2 mod. cAMP HTRF induction; plus low (about EC15) PGE2 agonist. calls only at 20 µM (by protocol). actives 47% (n = 1,300). AID 1080, 2008;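 active = cAMP induction above 50% in the main assay while under 30% in all four parallel counter assays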;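 also: rat C6 glioma cells stably expressing human EP2 receptor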
A number is an active result; i = inactive; ? = inconclusive; nt = no result shown; + = active, no number; ! = not confirmed by another sample.

SMILES	S1P4 antagonist	PGE2 EP2 inh	INS promoter inh	S1P4 ag	EP2 mod	S1P3 antagonist	EP2 confirm
CN(c1ccc(C(=O)N2CCCC2)cc1)S(C)(=O)=O	nt	i	nt	nt	i	nt	nt
COc1ccc(-c2cc(-c3ccccc3)nc3ncnn23)cc1	i	i	nt	i	i	i	nt
CCOC(=O)c1c(NC(=O)CSc2nnnn2CC)sc(C)c1C	i	i	nt	i	i	i	i
COc1cc2ccccc2cc1C(=O)NC(=S)Nc1cccc(C(=O)O)c1	i	i	nt	i	95	i	+
COc1ccc(-c2cc(C(F)(F)F)n3nc(C(=O)N(C)Cc4ccccc4)cc3n2)cc1OC	i	i	i	i	i	i	i
CCOC(=O)CSc1nnc2n(C3CCCCC3)c(=O)c3c4c(sc3n12)CCCC4	i	i	i	i	66.4	nt	i
Cc1nnc(SCc2ccccc2)nc1-c1ccccc1	nt	i	nt	nt	nt	nt	nt
CCn1c2ccccc2c2cc([N+](=O)[O-])ccc21	i	i	i	i	77	i	+
N#Cc1sc2nc(C3CC3)cc(-c3ccc(Cl)cc3)c2c1N	i	i	i	i	76	i	i
O=C(O)c1cc2c(s1)-c1ccccc1OC2	i	i	nt	i	86	nt	i
CCCOC(=O)c1ccc(NC(=O)c2cn(CC)c3nc(C)ccc3c2=O)cc1	i	nt	i	i	67	nt	i
CCCn1c(SCC(=O)Nc2sc(C)c(C)c2C(=O)OCC)nc2c1c(=O)n(C)c(=O)n2C	i	i	nt	i	i	i	i
CCN1CCCC1CNC(=O)C1CCN(c2nc3ccccc3n2CC)CC1 (stereo unspecified)	nt	nt	nt	nt	i	nt	nt
CC(C)CCn1c(=O)c2ccccc2c2ccccc2c1=O	i	i	i	i	83	nt	+
CCOC(=O)c1c(NC(=O)CC)sc(C(=O)OC(C)C)c1C	nt	i	nt	nt	i	nt	nt
Cc1ccc(S(=O)(=O)N2CCN(c3cnccn3)CC2)cc1	nt	i	nt	nt	i	nt	nt
O=C(O)CCCCCCCCCCCc1ccccc1	i	i	i	i	78	i	+
Cc1cc(C)nc(Nc2ccc(N3CCOCC3)cc2)n1	i	i	nt	i	i	i	nt
O=C(Nc1cc(S(=O)(=O)Nc2ccc(Cl)cc2)ccc1N1CCCCC1)c1ccc(F)cc1Cl	i	i	i	i	76	i	+
COc1cc(OC)c2c(-c3ccccc3)cc(=O)oc2c1	i	i	nt	i	i	i	nt
CN(C)c1ccnc(NCc2ccccc2)c1C#N	i	i	i	i	i	i	nt
Clc1ccc(OCc2nn3c(-c4ccco4)nnc3s2)c(Cl)c1	i	i	nt	i	i	i	nt
COc1ccc(OC)c(C2=Nn3c(nnc3-c3ccco3)SC2)c1	i	i	nt	i	74	nt	+
N#Cc1cn(CCOc2ccc(F)cc2)c2ccccc12	i	i	i	i	i	nt	nt
CCOC(=O)c1c(NC(=O)c2cccnc2)sc(C)c1C	i	i	i	i	i	nt	+
SMILES	S1P4 antagonist	PGE2 EP2 inh	INS promoter inh	S1P4 ag	EP2 mod	S1P3 antagonist	EP2 confirm
O=C(CSc1nc2ccccc2s1)CSc1nc2ccccc2s1	i	i	i	i	i	nt	nt
Cc1cc(C)c(S(=O)(=O)c2ccccc2)c(OC(=O)c2cc(F)c(F)cc2Cl)n1	i	i	i	i	73	nt	i
COc1ccc(-c2nnc(SCC(=O)NC(C)C)n2C)cc1OC	nt	i	nt	nt	i	nt	nt
CC(C)Oc1ccc(/C=C(/NC(=O)c2ccccc2)C(=O)NCCC(=O)O)cc1	i	i	i	i	71.5	i	i
Brc1ccc(Cn2c(-c3ccc(Br)o3)nc3ccccc32)o1	i	i	i	i	67.7	i	+
Cc1cc(Nc2ccc(Br)cc2)n2nc(C)nc2n1	i	i	nt	i	88	i	i
CCOC(=O)N1CCN(S(=O)(=O)/C=C/c2ccccc2)CC1	i	i	nt	i	i	i	nt
C/C(=N\N1CCN(Cc2ccccc2Cl)CC1)c1ccc(F)cc1	i	i	nt	i	i	i	nt
Nc1cc(Cl)ccc1Oc1ccc(Cl)cc1	i	i	i	i	66	nt	i
C=CCSc1nc(N)c2c(C)c(C)sc2n1	i	i	nt	i	i	i	nt
C=CCn1c(CCc2cc(C(C)(C)C)c(O)c(C(C)(C)C)c2)n[nH]c1=S	i	i	i	i	i	i	i
O=C(CSc1ncnc2c1oc1ccccc12)Nc1ccccc1F	i	i	nt	i	75.9	i	i
Cc1ccc(CN(CCCn2ccnc2)Cc2cccc(Cl)c2)o1	nt	i	nt	nt	i	nt	nt
CC(C)N(C(=O)Cn1nc(-c2cccs2)cc(N)c1=O)C(C)C	nt	i	nt	nt	i	nt	nt
c1ccc(-c2n[nH]nc2-c2ccccc2)cc1	i	i	i	i	66	i	+
Cc1cccc(Oc2ccc(Cl)cc2N)c1	i	i	?	i	i	i	nt
COc1ccc(-c2ccc(=O)n(C[C@H](C)NC(=O)c3cnccn3)n2)cc1	nt	nt	nt	nt	i	nt	nt
COc1ccc(C2=Nn3c(nnc3-c3ccccc3)SC2)cc1OC	i	i	i	i	70	nt	i
Cc1ccc(NC(=O)C(OC(=O)c2ccc(O)cc2)c2ccccc2)cc1Cl (stereo unspecified)	i	i	i	i	i	i	nt
O=C(Cc1n[nH]c(=O)c2ccccc12)N1C2CCC1CC(c1ccc(F)cc1)C2 (stereo unspecified)	nt	i	nt	nt	i	nt	nt
CC(=O)CN1CCC(O)(c2ccc3c(c2)OCO3)CC1	nt	i	nt	nt	i	nt	nt
COc1ccc(NC(=O)CSc2nnc3c(C)cc4cc5c(cc4n23)OCCO5)cc1	nt	i	nt	nt	i	nt	nt
CCCC(=O)N1CCCC(c2nc(-c3cccs3)no2)C1 (stereo unspecified)	i	i	i	i	76	nt	i
NC(=O)c1sc2nc(N3CCCCC3)c3c(c2c1N)CCCC3	i	i	i	i	76	i	+
CC(=O)Nc1ccc(Oc2cnc3ccccc3n2)cc1	i	i	i	i	i	nt	nt
C/C(CCc1oc2ccc(Cl)cc2c1-c1ccc(C)o1)=N\O	i	i	?	i	65.0	nt	+
CCCCC(=O)Nc1sc2c(c1C(=O)OCC)CCC(C=O)=C2Cl	i	i	nt	i	63	nt	+
CCCSc1ncnc2c1oc1ccccc12	i	i	nt	i	66.3	i	i
Cc1ccc(/C=C/C(=O)Nc2nc3ccccc3[nH]2)cc1	i	i	i	i	i	i	nt
CCCCNc1nc2c(S(=O)(=O)c3ccccc3)nnn2c2ccccc12	i	i	nt	i	68.8	i	i

High-throughput results (PubChem BioAssay)
